Assay outcomes as filed in PubChem.
TDP-43 yeast inh: inhibitors of TDP-43 toxicity in yeast | Potency, µM (doses to about 46.1 µM), hits mostly activators | TDP-43 expressing yeast growth rescue, BacTiter-Glo, 24 h | actives 1.8% (n = 410,000) | AID 652104; note: nearly all actives have a fitted effect of over 50% in size
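In this qHTS, compounds that restore growth of yeast expressing TDP-43 appear as activators. Cells (OD600=0.02, galactose medium, raffinose-pregrown) are incubated with compound 24 hr at 30 deg C and growth is quantified by BacTiter-Glo.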
FUS suppressor: rescues growth of FUS-expressing yeast; S. cerevisiae FUS-expressing, growth rescue, OD600, 24 h; actives 0.24% (n = 390,000); Potency, µM (doses to about 76.6 µM), hits mostly activators; note: nearly all actives have a fitted effect of over 55% in size
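Absorbance at 600 nm, taken 24hr after compound addition, measured rescue of FUS-yeast growth at 30C. Induction used 2% galactose with seeding at OD 0.005. Controls: CP55940 from 92uM final, DMSO only.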
Abeta rescue: restores growth of yeast expressing A-beta42 peptide. Potency, µM (top dose mostly 46.1 µM), most hits filed as activators. yeast expressing A-beta42, growth rescue, OD600, 48 h; response scale: 0% DMSO, 100% iron-clioquinol control. actives 0.063% (n = 410,000); note: nearly all actives have a fitted effect of over 55% in size
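Yeast A-beta toxicity model in growth medium with pinned compounds, 48 h at 30 C; growth read as absorbance at 600 nm. Normalized to FeCl3/clioquinol equimolar mix (positive) and DMSO (negative).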
aSyn rescue: alpha-synuclein toxicity inhibition in yeast; Yeast expressing alpha-synuclein, growth rescue, BacTiter-Glo, 24 h; Potency, µM (series often up to 46.1 µM), usual class: activators; actives 0.14% (n = 370,000); note: nearly all actives have a fitted effect of over 65% in size
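Readout is rescue of growth in alpha-synuclein-expressing yeast, so inhibitors of toxicity appear as activators. Growth after 24 hr at 30 deg C in galactose medium is quantified by luminescence.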
Large screens that a line does not name were inactive. This is a sample that favours compounds with a hit; in the whole collection about 2.1% have one here. Calls come from the whole dose curve; as a rule, active = well fitted curve in the direction sought with a large enough effect; inconclusive = small, poorly fitted or top-dose-only effect, or another doubt; inactive = no such curve, though single readings can be large; an effect the other way counts as inactive or inconclusive.

CSc1ccccc1NC(=O)N1CCCC(C(=O)c2ccc3c(c2)OCO3)C1 (stereo not given)	TDP-43 yeast inh 16µM
O=C(NNC(=O)c1ccccn1)c1ccc(OC(F)F)cc1	TDP-43 yeast inh 31.6µM, aSyn rescue inconclusive
CCOc1cccc(C2C=C(c3ccc4c(c3)OCO4)NC(c3cccc(Br)c3)N2)c1O (stereo not given)	none (no result: TDP-43 yeast inh, FUS suppressor, Abeta rescue)
Cc1ccccc1C(=O)OCn1nnc2ccccc2c1=O	TDP-43 yeast inh 14µM
Nc1nc(Nc2ccccc2)nc(NCc2ccco2)c1[N+](=O)[O-]	TDP-43 yeast inh 20µM
O=C(O)c1ccc(/C=N/Nc2cccc(C(F)(F)F)c2)cc1	TDP-43 yeast inh inconclusive
C[C@@H]1COc2cc(Br)ccc2S(=O)(=O)N1Cc1cn(Cc2ccc(Cl)cc2)nn1	none (no result: TDP-43 yeast inh, Abeta rescue, aSyn rescue)
O=C(NC1CCCCN(Cc2cccc(Cl)c2)C1=O)c1ccc2ccccc2c1 (stereo not given)	none (no result: TDP-43 yeast inh, Abeta rescue, aSyn rescue)
CN1/C(=C\C(=O)c2cncc(Br)c2)C(C)(C)c2ccccc21	TDP-43 yeast inh 13µM
O=C(NC1CCCCN(Cc2ccc(Cl)cc2)C1=O)C1C2CC3CC(C2)CC1C3 (stereo not given)	none (no result: TDP-43 yeast inh, Abeta rescue, aSyn rescue)
CCCN1C(=O)C(O)(CC(=O)c2ccc(CC)cc2)c2ccccc21 (stereo not given)	none (no result: aSyn rescue)
O=C(Nc1ccc2c(c1)OCO2)c1cc(C2CCCN(C(=O)CCCc3ccccc3)C2)on1 (stereo not given)	TDP-43 yeast inh inconclusive, FUS suppressor inconclusive
CCCc1cc(C(=O)Nc2ccc(C(=O)c3ccc(F)cc3)cc2)n(C)n1	TDP-43 yeast inh inconclusive, FUS suppressor inconclusive
CCCCCn1c(=O)c(C(=O)OCC)c(O)c2ccccc21	none
Cn1ncc2c(N3CCN(c4ccccc4F)CC3)ncnc21	TDP-43 yeast inh 13µM
O=C(CSc1ncnc2sc3c(c12)CCCC3)c1ccco1	TDP-43 yeast inh 10µM
COc1ccccc1NC(=O)CSc1nc2ccccc2c2nc(-c3ccccc3)nn12	TDP-43 yeast inh inconclusive (no result: aSyn rescue)
COc1ccccc1C1C(C(=O)Nc2ccccc2)=C(C)Nc2nc(-c3ccccc3)nn21 (stereo not given)	none (no result: aSyn rescue)
CCN(CCCN(C)C)c1ccc(/C=C/c2ccnc3ccccc23)cc1	none (no result: TDP-43 yeast inh, FUS suppressor, Abeta rescue)
COc1ccccc1-c1noc2ncnc(Nc3ccccc3C)c12	TDP-43 yeast inh inconclusive
COc1cc(OC)c(NC(=O)CCc2nc(-c3cccs3)no2)cc1Cl	TDP-43 yeast inh 20µM
O=C(NCCc1ccccc1Cl)c1sc2ncccc2c1-n1cccc1	TDP-43 yeast inh 18µM, FUS suppressor inconclusive (no result: aSyn rescue)
COc1cc(-c2ccno2)ccc1S(=O)(=O)N1CCN(c2ccccc2)CC1	TDP-43 yeast inh 11µM (no result: aSyn rescue)
O=C(CSc1nnc(-c2ccc(F)cc2)o1)Nc1ccccc1N1CCOCC1	TDP-43 yeast inh 22µM, aSyn rescue inconclusive
CCCc1cc(-c2nc(N)ncc2-c2csc(C)n2)c(O)cc1OC	TDP-43 yeast inh 13µM
N/C(=N\OC(=O)CCC1CCCCC1)c1cccc([N+](=O)[O-])c1	none
CCOC(=O)c1nc(Nc2ccc(Cl)cc2)c2c(C)noc2n1	TDP-43 yeast inh inconclusive (no result: aSyn rescue)
CCOC(=O)c1nnsc1Nc1ccc(C)c(C)c1	TDP-43 yeast inh 11µM
COc1cccc(CNC(=S)Nc2cccc(Cl)c2C)c1	TDP-43 yeast inh 18µM, Abeta rescue inconclusive
O=C(c1cnn2c1NC(=C1CC1)C=C2C(F)F)N1CCc2ccccc21	none (no result: TDP-43 yeast inh, FUS suppressor, Abeta rescue)
COc1ccc(-c2cc3nc(C)cc(N4CCN(C(=O)c5ccoc5)CC4)n3n2)cc1	TDP-43 yeast inh inconclusive
CCCCOCCCNC(=O)C[C@@H]1C[C@]2(C(=O)OCC)CCC3=C2N(CCC3)C1=O	none (no result: TDP-43 yeast inh, Abeta rescue, aSyn rescue)
CC(OC(=O)c1cc(-c2cccnc2)nc2ccccc12)C(=O)Nc1ccc2ccccc2c1 (stereo not given)	FUS suppressor 5.6µM
COc1ccc(N/C(C)=C/C(=S)Nc2ccccc2)cc1	TDP-43 yeast inh 12.6µM
Cn1cccc1-c1cc(C(=O)N2CCc3c([nH]c4ccccc34)C2c2ccccn2)[nH]n1 (stereo not given)	FUS suppressor 18µM, Abeta rescue inconclusive
O=[N+]([O-])c1ccc(O)c(/C=N/Nc2ncnc3c2cnn3-c2ccccc2)c1	TDP-43 yeast inh 7.9µM
N/C(Cc1ccc([N+](=O)[O-])cc1)=N\OC(=O)c1ccc([N+](=O)[O-])cc1	TDP-43 yeast inh 17.8µM (no result: FUS suppressor)
Cc1cccc(NC(=S)N2CCC(c3nc4ccccc4o3)CC2)c1	FUS suppressor inconclusive, Abeta rescue 15.8µM
COc1ccc(NC(=O)c2cc(-c3ccc(F)cc3OC(C)C)n[nH]2)c(OC)c1	TDP-43 yeast inh 25.1µM
O=C(CSc1ncc2c(n1)-c1ccccc1N(Cc1ccccc1)S2(=O)=O)Nc1ccccc1	none (no result: aSyn rescue)
CCc1nnc(NC(=O)C2Cc3ccccc3CN2S(=O)(=O)c2cccs2)s1 (stereo not given)	none
Cc1ccc(S(=O)(=O)Nc2cccc3cccnc23)c([N+](=O)[O-])c1	TDP-43 yeast inh 7.9µM, aSyn rescue 18µM
